VDR inhibitor: Inhibitors of the vitamin D receptor (VDR): qHTS | Potency, µM, actives largely listed as inhibitors | VDR-SRC2-3 peptide fluorescence polarization, 2 h | actives 0.93% (n = 400,000)
Target sequence (P11473 whole entry, looked up): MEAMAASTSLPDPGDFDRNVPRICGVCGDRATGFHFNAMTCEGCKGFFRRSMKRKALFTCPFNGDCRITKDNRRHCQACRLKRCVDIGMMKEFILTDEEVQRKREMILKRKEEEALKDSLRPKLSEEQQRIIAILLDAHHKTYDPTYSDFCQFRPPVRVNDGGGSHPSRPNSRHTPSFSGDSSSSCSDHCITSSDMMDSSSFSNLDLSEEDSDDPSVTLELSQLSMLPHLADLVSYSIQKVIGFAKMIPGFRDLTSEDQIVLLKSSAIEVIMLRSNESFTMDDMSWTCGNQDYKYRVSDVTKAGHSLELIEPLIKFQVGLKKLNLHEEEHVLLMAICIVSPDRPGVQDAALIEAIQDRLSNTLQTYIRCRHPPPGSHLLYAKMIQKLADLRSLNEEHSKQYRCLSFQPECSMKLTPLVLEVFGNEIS
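FP read-out; VDR + SRC2-3 coactivator peptide; 23 nl compound by pintool; 2 h RT incubation; reagents held at 4 deg C, protected from light.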
Sfp PPTase inh: qHTS Assay for Inhibitors of Bacillus subtilis Sfp phosphopantetheinyl transferase (PPTase). Biochemical Sfp PPTase activity, qHTS. Potency, µM, most hits filed as inhibitors. actives 3.5% (n = 310,000);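 note: the enzyme is Sfp with the accession as filed and its product quenches rhodamine fluorescence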
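Step 1, compound plus 15 nM Sfp-PPTase, 15 min, room temperature. Step 2, add rhodamine-CoA (5 uM) and BHQ-2-YbbR (12.5 uM). Step 3, read 525/598 nm fluorescence at 0 and 30 min.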
PLK1 PBD block: qHTS for Inhibitors of PLK1-PDB (polo-like kinase 1 - polo-box domain): Primary Screen; Serine/threonine-protein kinase PLK1 (Homo sapiens), P53350; Potency, µM, hits mostly inhibitors; actives 2.8% (n = 360,000); Plk1 PBD binding of FITC phosphopeptide, fluorescence polarization; note: series mostly up to about 57 µM; nearly all actives have a fitted effect of over 65% in size
Mm-Cpn inhibitor: Inhibitors of TCP-1 ring complex (TRiC) of Methanococcus maripaludis (MmCpn): qHTS. Potency, µM (titrated, usually from 76.9 µM), most hits filed as inhibitors. AID 504842, 2011. Chaperonin Mm-Cpn (Methanococcus maripaludis). actives 0.031% (n = 330,000). purified Mm-Cpn ATPase, ADP Transcreener TR-FRET; note: nearly all actives have a fitted effect of over 80% in size
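Purified archaeal chaperonin (25 nM final) was preincubated with compound for 10 min at 37°C, then ATP (10 uM final) was added for 30 min at 37°C in Tris pH 7.4/KCl/MgCl2/DTT buffer. ADP was quantified by HTRF Transcreener TR-FRET.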
CCT modulator: High-Throughput Screening for Modulators of Cytosolic Chaperonin Activity; purified chaperonin ATPase assay, HTRF ADP detection, 30 min; activity change, % (concentration not given with the values), hits read low; actives 0.3% (n = 360,000); AID 651819, 2012; in the data active = activity change below about -30%
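We incubate TRiC, 40 or 20 nM final, with library compounds at 76 uM and 10 uM ATP for 30 min at 37 °C. ADP formed is detected with Transcreener HTRF reagents after 30 min at room temperature.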
G9a inh: qHTS Assay for Inhibitors of Histone Lysine Methyltransferase G9a; Potency, µM (titrated, usually from 102 µM), hits mostly inhibitors; G9a H3K9 monomethylation, AlphaScreen, 2 h; actives 8.8% (n = 350,000); Histone-lysine N-methyltransferase EHMT2 (Homo sapiens), Q96KQ7; note: nearly all actives have a fitted effect of over 75% in size
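AlphaScreen detection with an anti-monomethyl H3K9 antibody quantified product after a 2 h room-temperature reaction containing 500 nM biotinylated H3K9 peptide, 20 µM SAM and 20 nM enzyme, which had been preincubated 15 min with compound.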
Large screens that a line does not name were inactive. The list is not random: actives were taken first. Their share in the collection is about 10%. Unless noted, calls come from the whole dose curve; as a rule, active = well fitted curve in the direction sought with a large enough effect; inconclusive = small, poorly fitted or top-dose-only effect, or another doubt; inactive = no such curve, though single readings can be large; an effect the other way counts as inactive or inconclusive.

Cn1c(=O)c(-c2ccc(F)cc2)nc2cnc(Nc3ccccc3)nc21	none (no result: PLK1 PBD block, Mm-Cpn inhibitor, CCT modulator)
CCOc1ccc(NC(=O)Nc2cc(-c3ccccc3)sc2C(=O)OC)cc1	none
Cc1ccc(S(=O)(=O)N2[C@@H](c3ccc(C(C)(C)C)cc3)C(C(=O)O)=CC[C@H]2c2cccc(Cl)c2)cc1	VDR inhibitor inconclusive, PLK1 PBD block 21.2µM (no result: Sfp PPTase inh, G9a inh)
CCOc1ccc(C2C(C(N)=O)=C(C)Nc3nc(-c4ccc(OC)cc4)nn32)cc1 (stereo unspecified)	none (no result: Sfp PPTase inh, PLK1 PBD block, Mm-Cpn inhibitor, CCT modulator)
N#CCCN/N=C(\Cc1nc2ccccc2[nH]1)c1ccccc1	G9a inh 50µM
C=CCSC1=C(C#N)C(c2ccccc2Cl)CC(=O)N1 (stereo unspecified)	VDR inhibitor inconclusive, Sfp PPTase inh 35µM, PLK1 PBD block inconclusive, G9a inh 20µM
COc1cc(/C=N/n2c(-c3n[nH]c4c3CCC4)n[nH]c2=S)ccc1O	PLK1 PBD block inconclusive, G9a inh inconclusive
Cc1cc(F)ccc1NCC(=O)Nc1ccccc1Br	Sfp PPTase inh inconclusive, G9a inh 50µM
O=C(CN1CCc2ccccc21)NCc1ccc2c(c1)OCO2	none
CCCN(CCC)CCNc1c(N2CCN(C(=O)OCC)CC2)c(=O)c1=O	G9a inh 79µM
O=C(O)c1cnn(-c2ccccc2)c1-c1ccncc1	PLK1 PBD block inconclusive, G9a inh 50µM
O=C(Nc1ccc(F)cc1Cl)C1CCN(c2ncnc3c2nc2n3CCCCC2)CC1	none (no result: Sfp PPTase inh, PLK1 PBD block, Mm-Cpn inhibitor, CCT modulator)
CN(C)c1ccc(N=Nc2cccc3ccoc23)cc1	Sfp PPTase inh 44.7µM, G9a inh 6.31µM
COc1ccc(N2CCn3c2nc2c3c(=O)n(CCCc3ccccc3)c(=O)n2C)c(OC)c1	G9a inh 32µM
O=C(Nc1nnc(C(F)(F)F)s1)c1ccc(Br)s1	G9a inh 50µM
O=C(CC1SC(=O)N(c2ccccc2)C1=O)Nc1ccc(Br)cc1 (stereo unspecified)	VDR inhibitor 35.5µM, PLK1 PBD block inconclusive (no result: G9a inh)
CCCCC/C=C\C/C=C\C/C=C\C/C=C\CCCC(=O)O[C@@H](CO)COC(=O)CCCCCCCCCCCCCCCCC	none (no result: PLK1 PBD block, Mm-Cpn inhibitor, CCT modulator)
CCn1c(=O)c(C(=O)NCCN2CCCCC2)c(O)c2ccccc21	G9a inh 56.2µM
CCCCCCNC(=O)CC(c1ccccc1)c1cc(Br)ccc1O (stereo unspecified)	none
COc1cc2nc(=S)n3[nH]c(CCn4nc(C)cc4C)nc3c2cc1OC	Sfp PPTase inh inconclusive, G9a inh 1µM
COc1ccccc1NS(=O)(=O)c1ccc2c(c1)NC(=O)CC(=O)N2	none
Cc1ccc(Sc2cncc3sc(C(N)=O)cc23)cc1	none (no result: PLK1 PBD block, Mm-Cpn inhibitor, CCT modulator, G9a inh)
CC(=O)Nc1sc(N/N=C/c2ccc(N(C)C)cc2)nc1-c1ccc(C)cc1	G9a inh 8.9µM
COc1ccc(N2CCN(C(=O)Cc3ncc(C(F)(F)F)cc3Cl)CC2)cc1	G9a inh inconclusive
COc1ccc(CN2CCN(C(=O)c3cccc4ccccc34)CC2)cc1Br	Sfp PPTase inh 56.2µM, G9a inh 28.2µM
Cc1cccc(/C=N/n2c(COc3ccccc3)n[nH]c2=S)c1	Sfp PPTase inh 56.2µM, PLK1 PBD block 23.8µM, G9a inh 3.16µM
C[C@H](NC(=O)N1CCn2c1nc1ccccc12)C(=O)N1CCCCC1	VDR inhibitor inconclusive, PLK1 PBD block 8.4µM
CC(=O)c1c(C)nc(-c2ccccc2)nc1NC(=O)C(C)C	none
Nc1ccc2c(c1Br)Cc1ccccc1-2	CCT modulator -41 (no result: Sfp PPTase inh, Mm-Cpn inhibitor, G9a inh)

From PubChem BioAssay
